KB-3-1 tox: KB-3-1 parental cell cytotoxicity; KB-3-1 viability, CellTiter-Glo ATP luminescence, 72 h; Potency, µM (series often up to 46.1 µM), hits mostly cytotoxic; hit rate 1.4% among 400,000; AID 1347075; note: nearly all actives have a fitted effect of over 60% in size
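72 h, 37 °C compound treatment of KB-3-1 parental cells; CellTiter-Glo added, 10 min, luminescence read. Data corrected against DMSO-only plates and normalized before curve fitting.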
DT40 TDP1 CPT: growth inhibition of DT40 Tdp1-/-;hTDP1 cells with camptothecin (screen for TDP1 inhibitors); chicken DT40 Tdp1-/-;hTDP1 cells + 20 nM CPT, ATP luminescence, 48 h; Potency, µM (highest dose often 46.2 µM), most hits filed as inhibitors; hit rate 12% among 420,000; note: nearly all actives have a fitted effect of over 55% in size
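Cell growth measured by CellTiter-Glo luminescence after a minimum 48 h, 37 C compound exposure with 20 nM CPT in Tdp1-knockout DT40 cells stably expressing hTDP1, seeded 400/well; qHTS titration format.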
TDP1 cell noCPT: qHTS for Inhibitors of human tyrosyl-DNA phosphodiesterase 1 (TDP1): qHTS in cells in absence of CPT. hit rate 15% among 420,000. DT40 Tdp1-/- hTDP1 cells, no CPT, ATP luminescence, 48 h. Potency, µM (series often up to 46.2 µM), actives largely listed as inhibitors; note: nearly all actives have a fitted effect of over 55% in size
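DT40 Tdp1-/-;hTDP1 cells, no CPT (DMSO vehicle only), 400 cells/well; compounds pin-transferred; ≥48 hr, 37 °C; CellTiter-Glo 30 min RT dark, luminescence read.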
HT1080 IDH1KD tx: HT-1080 IDH1 knockdown cell toxicity (counter line). HT-1080 IDH1 knockdown viability, ATP luminescence, 48 h. Potency, µM (series often up to 46.1 µM), most hits filed as cytotoxic. hit rate 2% among 360,000
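After a 2 h attachment period, IDH1KD HT-1080 cells took pin-transferred compound for 48 h at 37 °C; ATP-based luminescence after 10 min room-temperature reagent incubation reported viability.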
HT1080-NT tox: kills 2HG-producing HT-1080-NT fibrosarcoma cells | AID 686970 | Potency, µM (highest dose often 46.1 µM), hits mostly cytotoxic | HT-1080-NT fibrosarcoma viability, CellTiter-Glo ATP luminescence, 48 h | hit rate 1.6% among 360,000;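 note: NT is the 2HG producing partner of a matched IDH1 knockdown line; nearly all actives have a fitted effect of over 55% in size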
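Read-out is CellTiter-Glo luminescence after 10 minutes at room temperature, following 48 hours' compound treatment of HT-1080-NT cells (750 cells/well, RPMI, 5% FBS, 37 degrees C).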
KB-V1 MDR tox: KB-V1 MDR subline cytotoxicity | hit rate 3.4% among 400,000 | AID 1347076 | KB-V1 MDR cells viability, CellTiter-Glo, 72 h | Potency, µM (series often up to 46.1 µM), most hits filed as cytotoxic; note: nearly all actives have a fitted effect of over 60% in size
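Cytotoxicity toward P-gp-expressing KB-V1 cells was determined as loss of CellTiter-Glo luminescence after 72 h at 37 degrees C. Compounds were tested in quantitative HTS format across a concentration range, with curves fitted to normalized data.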
Numbers stand for hits; . = inactive; ? = inconclusive; / = not tested or not shown; [ ] = remark or other dose. This is a sample that favours compounds with a hit; in the whole collection about 19% have one here. Calls come from the whole dose curve; as a rule, active = well fitted curve in the direction sought with a large enough effect; inconclusive = small, poorly fitted or top-dose-only effect, or another doubt; inactive = no such curve, though single readings can be large; an effect the other way counts as inactive or inconclusive.

SMILES | KB-3-1 tox | DT40 TDP1 CPT | TDP1 cell noCPT | HT1080 IDH1KD tx | HT1080-NT tox | KB-V1 MDR tox
COc1ccc(-n2cc(CNC3CCC(O)CC3)c(-c3cccc(F)c3)n2)cc1 (stereo not drawn) | ? | 21µM | 21µM | . | ? | .
O=C(NCC(c1ccco1)N1CCc2ccccc21)c1ccccc1Br (stereo not drawn) | . | 20.6µM | ? | . | . | ?
Cc1csc(NC(=O)c2ccncc2)n1 | . | . | . | . | . | .
COc1ccc(CCNC(=O)C(=O)NCC2OCCN2S(=O)(=O)c2ccc(OC)c(OC)c2)cc1 (stereo not drawn) | . | . | ? | . | . | .
COc1ccc(CNC(=O)CCC2N=C3c4ccccc4N=C(SCc4ccccc4F)N3C2=O)cc1 (stereo not drawn) | . | ? | ? | / | / | .
Cc1cc(C)c2oc(=O)cc(CN3CCN(Cc4ccccc4)CC3)c2c1 | . | 18.4µM | ? | . | . | .
O=C(/C=C/c1cn(-c2ccccc2)nc1-c1cccc(Cl)c1)N1CCN(c2ccccn2)CC1 | ? | ? | ? | . | . | 23µM
COc1ccc(C(=O)N2CCC[C@@]3(CCN(CC(C)C)C3)C2)cc1 | / | . | . | / | / | /
COc1ccc(OC)c(N2C(=O)CC(NNC(=O)c3ccc4c(c3)OCO4)C2=O)c1 (stereo not drawn) | . | . | . | . | . | .
Cc1ccc(-n2c(=O)c3sc4ccccc4c3n(C)c2=O)cc1F | . | . | . | / | / | .
O=C(NC1CCCCC1)C(c1cccs1)N(C(=O)c1ccccn1)c1ccccc1 (stereo not drawn) | . | . | ? | . | . | .
Cc1cc(C(C)(C)C)oc1C(=O)N(CC(=O)NC1CCCC1)Cc1ccccc1Cl | . | 13µM | 13µM | ? | . | ?
COc1ccc(-c2cc3nc(-c4ccccc4)cc(N4CCN(C(=O)c5ccccc5)CC4)n3n2)cc1 | . | 15µM | 4.1µM | . | . | .
COc1ccc(/C=N/Nc2nc(N3CCCC3)nc(N3CCCC3)n2)c(OC)c1OC | . | . | . | . | . | .
c1csc(-c2ccc3nncn3c2)c1 | . | ? | . | . | ? | .
CCOC(=O)c1c(NC(=O)/C=C\C(=O)O)sc(C)c1-c1ccccc1 | . | ? | ? | ? | ? | .
COc1cc(C2C=C(C34CC5CC(CC(C5)C3)C4)NC(=S)N2)cc(OC)c1OC (stereo not drawn) | ? | ? | 5.8µM | . | . | ?
CCCC1S/C(=N/N=C/c2ccc(C)cc2)N(Cc2ccc(OC)cc2)C1=O (stereo not drawn) | ? | . | . | . | . | 13µM
Nn1c(SCC(=O)NC(=O)Nc2ccc3c(c2)OCCO3)nnc1C1CC1 | . | . | . | . | . | ?
O=C(Cn1ncc2c([nH]c3ccccc32)c1=O)Nc1ccc(CN2CCCCC2)cc1 | . | ? | 18µM | . | . | ?
C/C(CC(=O)Nc1ccc(Cl)c(Cl)c1)=N\NC(=O)C(=O)N1CCCCC1 | . | . | . | . | . | .
CCCCOc1ccc(C(=O)Nc2ccc(N3CCN(C(C)=O)CC3)cc2)cc1 | . | . | ? | . | . | 2.59µM
CC(=O)Nc1ccc(-c2ccnc3c2CC(C)(C(=O)Nc2ccc(F)c(Cl)c2)O3)cc1 (stereo not drawn) | . | ? | 23.1µM | ? | ? | ?
NC(=O)CSC1=N/C(=C\c2ccco2)C(=O)N1c1ccc(OC(F)F)cc1 | . | ? | 13µM | . | . | .
O=C(Cn1c(-c2cscn2)nc2ccccc21)Nc1ccc2ccccc2c1 | . | 14.1µM | ? | ? | ? | ?
SMILES | KB-3-1 tox | DT40 TDP1 CPT | TDP1 cell noCPT | HT1080 IDH1KD tx | HT1080-NT tox | KB-V1 MDR tox
O=C(O)C(=Cc1ccccc1[N+](=O)[O-])c1ccc2c(c1)OCO2 | . | . | ? | . | . | .
O=C1NC[C@H](Cc2ccccc2)N(C[C@H]2CCCN2C[C@H](Cc2ccccc2)N2C[C@H](Cc3ccccc3)N(CC3CCCCCC3)C(=O)C2=O)C1=O | ? | ? | 16.4µM | ? | ? | .
O=C(Nc1ccc(S(=O)(=O)N2CCC(c3nc4ccccc4s3)CC2)cc1)c1ccccc1 | . | . | . | / | / | .
Cc1ccc(Cc2c(-c3cccc(Br)c3)nc3ccc(Cl)cn23)cc1 | . | ? | 18.4µM | . | . | .
CC(C)NC(=O)Cn1c(SCC(=O)N2CCc3ccccc3C2)nc2ccccc21 | . | . | . | . | . | 12µM
COc1cc(-c2nn3c(-c4cc(-c5ccccc5)n[nH]4)nnc3s2)cc(OC)c1OC | ? | 16µM | 8.9µM | / | / | ?
CCN(CC)c1ccc(NC(=O)Cn2cc3c(n2)CCCC3)c(C)c1 | . | ? | ? | / | / | .
CSc1ccc(CSCC(=O)N2CCN(S(=O)(=O)c3ccc(C)cc3C)CC2)cc1 | ? | 25.9µM | ? | . | . | ?
COCCNC(=O)C1(C)CCCN(C(=O)c2ccco2)C1 (stereo not drawn) | . | . | . | . | . | .
Cc1ccc(C(=O)Nc2c(-c3ccccc3)nc3ccccn23)cc1 | . | . | . | / | / | .
COc1ccc(-n2cc(-c3ccccc3)[nH]c2=S)c(OC)c1 | 16µM | 7.3µM | 5.8µM | ? | ? | .
C=CCNc1nc(-c2sc(NC(C)=O)nc2C)cs1 | . | 10.3µM | 16.4µM | . | . | ?
CN1CCCC1CN1CCCC1 (stereo not drawn) | . | . | . | . | . | .
CCc1ccc2oc(-c3ccc(C)c(NC(=O)COc4ccccc4Cl)c3)nc2c1 | . | . | ? | / | / | .
O=C1/C(=C\c2ccncc2)CCc2ccccc21 | . | 13µM | 15µM | . | . | ?
COCCCNc1c2c(nc3ccccc13)CCC2 | . | ? | ? | . | . | ?
COc1ccc(NC(=O)CC2C(=O)N(c3ccccc3)C(=O)N2CCc2cccs2)cc1 (stereo not drawn) | . | . | . | . | . | .
CC(=O)N1CC[n+]2c(-c3ccc(Cl)cc3)csc21 | . | 25.9µM | 23.1µM | . | . | .
CCCCN1C(=O)/C(=C(/C#N)C(=O)N2CCCC2)c2ccccc21 | . | 16.4µM | 20.6µM | . | . | ?
COc1ccc(N2C(=S)N=C(Nc3ccccc3)C23CCCCC3)cc1 | . | ? | . | . | . | .
Cc1cc(C)cc(NC(=S)Nc2cccc3ccccc23)c1 | . | ? | . | . | . | .
CC(C)n1nnnc1C1c2ccccc2C(=O)N1CCOc1ccccc1 (stereo not drawn) | . | . | ? | . | . | .
O=c1c2cc3c(nc2ncn1Cc1ccccc1F)CCCC3 | . | 18µM | ? | / | / | .
C=CC(=O)Nc1ccc(Nc2nc(NC3CCC(N(C)C)CC3)nc3c2ncn3C(C)C)cc1 (stereo not drawn) | 1.03µM | 0.326µM | 0.411µM | 2.31µM | ? | .
COc1ccc(C(=O)N/N=C(\C)CC(=O)NC2CCCCC2)c(OC)c1 | . | . | . | . | . | .

Bioassay records: PubChem BioAssay, National Center for Advancing Translational Sciences (NCATS)
